# About 110 (5.5%) of roughly 2,000 compounds showed an effect of 50% or more. The sample holds strong results, similar compounds and a random draw of the others, so the mix is not that of the screen.
# Biological target: Genome polyprotein (dengue virus type 2) (UniProt P29990)
smiles,measurement,setting,value
NC(=O)c1cccc(NC(=O)[C@@H](NC(=O)c2ccc(Oc3ccc(C(F)(F)F)cc3)cc2)c2ccc(OCc3ccccc3)cc2)c1,inhibition,"Thailand/16681/1984, Concentration 49.5 uM, Number of replicates 2.0, Standard deviation 0.7362133947681709 %",6.2%
same,inhibition,"Thailand/16681/1984, Concentration 99.01 uM, Number of replicates 2.0, Standard deviation 0.5343411171689955 %",12.7%
same,inhibition,"Thailand/16681/1984, Concentration 198.0 uM, Number of replicates 2.0, Standard deviation 1.7800185360663037 %",24.8%
N=C(N)NCCC[C@H](NC(=O)c1nccs1)C(=O)N[C@@H](CCCCN)C(=O)N[C@@H](C(N)=O)c1ccc(OCc2ccc(C(F)(F)F)cc2)cc1,inhibition,"Thailand/16681/1984, Concentration 49.5 uM, Number of replicates 2.0, Standard deviation 0.01715005842126491 %",96.2%
same,inhibition,"Thailand/16681/1984, Concentration 49.5 uM, Number of replicates 2.0, Standard deviation 0.019135343573522066 %",96.1%
same,inhibition,"Thailand/16681/1984, Concentration 49.5 uM, Number of replicates 2.0, Standard deviation 0.03570815875758177 %",95.6%
same,inhibition,"Thailand/16681/1984, Concentration 49.5 uM, Number of replicates 2.0, Standard deviation 0.054562972907415325 %",95.2%
same,inhibition,"Thailand/16681/1984, Concentration 49.5 uM, Number of replicates 2.0, Standard deviation 0.06140896980473687 %",95.7%
same,inhibition,"Thailand/16681/1984, Concentration 49.5 uM, Number of replicates 2.0, Standard deviation 0.10612104410339795 %",97.2%
same,inhibition,"Thailand/16681/1984, Concentration 49.5 uM, Number of replicates 2.0, Standard deviation 0.10687631562871318 %",95.4%
same,inhibition,"Thailand/16681/1984, Concentration 49.5 uM, Number of replicates 2.0, Standard deviation 0.10916370939109642 %",95.9%
same,inhibition,"Thailand/16681/1984, Concentration 49.5 uM, Number of replicates 2.0, Standard deviation 0.11089004430610264 %",91.3%
same,inhibition,"Thailand/16681/1984, Concentration 49.5 uM, Number of replicates 2.0, Standard deviation 0.12066541576232535 %",96.7%
same,inhibition,"Thailand/16681/1984, Concentration 49.5 uM, Number of replicates 2.0, Standard deviation 0.12893024416791762 %",95%
same,inhibition,"Thailand/16681/1984, Concentration 49.5 uM, Number of replicates 2.0, Standard deviation 0.18367124536344298 %",96.2%
same,inhibition,"Thailand/16681/1984, Concentration 49.5 uM, Number of replicates 2.0, Standard deviation 0.22697527774705212 %",95.7%
same,inhibition,"Thailand/16681/1984, Concentration 49.5 uM, Number of replicates 2.0, Standard deviation 0.262397512284336 %",95.2%
same,inhibition,"Thailand/16681/1984, Concentration 49.5 uM, Number of replicates 2.0, Standard deviation 0.3581065989316027 %",96.5%
same,inhibition,"Thailand/16681/1984, Concentration 49.5 uM, Number of replicates 2.0, Standard deviation 0.6751965592419794 %",94.5%
same,inhibition,"Thailand/16681/1984, Concentration 49.5 uM, Number of replicates 4.0, Standard deviation 0.3877656068031149 %",96.3%
same,inhibition,"Thailand/16681/1984, Concentration 49.8 uM, Number of replicates 2.0, Standard deviation 0.008615490185202914 %",98.3%
same,inhibition,"Thailand/16681/1984, Concentration 49.95 uM, Number of replicates 2.0, Standard deviation 0.5898131133050937 %",90.4%
same,inhibition,"Thailand/16681/1984, Concentration 50.0 uM, Number of replicates 2.0, Standard deviation 2.607110988642393 %",82.5%
same,inhibition,"Thailand/16681/1984, Concentration 98.52 uM, Number of replicates 2.0, Standard deviation 0.0007930351015809821 %",99.7%
same,inhibition,"Thailand/16681/1984, Concentration 99.01 uM, Number of replicates 2.0, Standard deviation 0.014371738167426778 %",98.3%
same,inhibition,"Thailand/16681/1984, Concentration 99.01 uM, Number of replicates 2.0, Standard deviation 0.015720437319775387 %",97.7%
same,inhibition,"Thailand/16681/1984, Concentration 99.01 uM, Number of replicates 2.0, Standard deviation 0.019361925031116632 %",97.6%
same,inhibition,"Thailand/16681/1984, Concentration 99.01 uM, Number of replicates 2.0, Standard deviation 0.03515249470681415 %",98%
same,inhibition,"Thailand/16681/1984, Concentration 99.01 uM, Number of replicates 2.0, Standard deviation 0.051056355111308946 %",98.5%
same,inhibition,"Thailand/16681/1984, Concentration 99.01 uM, Number of replicates 2.0, Standard deviation 0.05114267185705925 %",98.8%
same,inhibition,"Thailand/16681/1984, Concentration 99.01 uM, Number of replicates 2.0, Standard deviation 0.05214610402640662 %",98.2%
same,inhibition,"Thailand/16681/1984, Concentration 99.01 uM, Number of replicates 2.0, Standard deviation 0.05969881927955883 %",97.8%
same,inhibition,"Thailand/16681/1984, Concentration 99.01 uM, Number of replicates 2.0, Standard deviation 0.06259043026219424 %",97.6%
same,inhibition,"Thailand/16681/1984, Concentration 99.01 uM, Number of replicates 2.0, Standard deviation 0.0932706385798204 %",98.3%
same,inhibition,"Thailand/16681/1984, Concentration 99.01 uM, Number of replicates 2.0, Standard deviation 0.1268262734902538 %",98.1%
same,inhibition,"Thailand/16681/1984, Concentration 99.01 uM, Number of replicates 2.0, Standard deviation 0.1304084184388917 %",95.2%
same,inhibition,"Thailand/16681/1984, Concentration 99.01 uM, Number of replicates 2.0, Standard deviation 0.16720632611157116 %",97.6%
same,inhibition,"Thailand/16681/1984, Concentration 99.01 uM, Number of replicates 2.0, Standard deviation 0.19540492798887588 %",98.3%
same,inhibition,"Thailand/16681/1984, Concentration 99.01 uM, Number of replicates 2.0, Standard deviation 0.2057251739026474 %",97.9%
same,inhibition,"Thailand/16681/1984, Concentration 99.01 uM, Number of replicates 2.0, Standard deviation 0.39058866931676656 %",97.1%
same,inhibition,"Thailand/16681/1984, Concentration 99.01 uM, Number of replicates 4.0, Standard deviation 0.160745991426317 %",98.2%
same,inhibition,"Thailand/16681/1984, Concentration 99.5 uM, Number of replicates 2.0, Standard deviation 0.012726325201561474 %",99.3%
same,inhibition,"Thailand/16681/1984, Concentration 99.5 uM, Number of replicates 2.0, Standard deviation 0.04880672492519146 %",99.4%
same,inhibition,"Thailand/16681/1984, Concentration 99.9 uM, Number of replicates 2.0, Standard deviation 0.33233565552852545 %",95.1%
same,inhibition,"Thailand/16681/1984, Concentration 100.0 uM, Number of replicates 2.0, Standard deviation 1.0120962127020525 %",91.1%
same,inhibition,"Thailand/16681/1984, Concentration 198.0 uM, Number of replicates 2.0, Standard deviation 0.008588516202155942 %",97.6%
same,inhibition,"Thailand/16681/1984, Concentration 198.0 uM, Number of replicates 2.0, Standard deviation 0.009273655371549035 %",99.3%
same,inhibition,"Thailand/16681/1984, Concentration 198.0 uM, Number of replicates 2.0, Standard deviation 0.015984782353635714 %",99.5%
same,inhibition,"Thailand/16681/1984, Concentration 198.0 uM, Number of replicates 2.0, Standard deviation 0.02043009475977673 %",99%
same,inhibition,"Thailand/16681/1984, Concentration 198.0 uM, Number of replicates 2.0, Standard deviation 0.03091218457183012 %",99%
same,inhibition,"Thailand/16681/1984, Concentration 198.0 uM, Number of replicates 2.0, Standard deviation 0.034661568215359255 %",98.9%
same,inhibition,"Thailand/16681/1984, Concentration 198.0 uM, Number of replicates 2.0, Standard deviation 0.04180427892619749 %",98.9%
same,inhibition,"Thailand/16681/1984, Concentration 198.0 uM, Number of replicates 2.0, Standard deviation 0.05357033033128675 %",99.3%
same,inhibition,"Thailand/16681/1984, Concentration 198.0 uM, Number of replicates 2.0, Standard deviation 0.055172584924276895 %",99.5%
same,inhibition,"Thailand/16681/1984, Concentration 198.0 uM, Number of replicates 2.0, Standard deviation 0.06522309100757873 %",99.1%
same,inhibition,"Thailand/16681/1984, Concentration 198.0 uM, Number of replicates 2.0, Standard deviation 0.07510635839598934 %",99.3%
same,inhibition,"Thailand/16681/1984, Concentration 198.0 uM, Number of replicates 2.0, Standard deviation 0.08009654525967919 %",99.1%
same,inhibition,"Thailand/16681/1984, Concentration 198.0 uM, Number of replicates 2.0, Standard deviation 0.10986503295031769 %",99.2%
same,inhibition,"Thailand/16681/1984, Concentration 198.0 uM, Number of replicates 2.0, Standard deviation 0.15163694309685882 %",99%
same,inhibition,"Thailand/16681/1984, Concentration 198.0 uM, Number of replicates 2.0, Standard deviation 0.1571827940113163 %",98.9%
same,inhibition,"Thailand/16681/1984, Concentration 198.0 uM, Number of replicates 2.0, Standard deviation 0.24491837126989802 %",98.3%
same,inhibition,"Thailand/16681/1984, Concentration 198.0 uM, Number of replicates 4.0, Standard deviation 0.0821711955101111 %",99.2%
same,inhibition,"Thailand/16681/1984, Concentration 295.6 uM, Number of replicates 2.0, Standard deviation 0.015100035709695026 %",100%
same,inhibition,"Thailand/16681/1984, Concentration 295.6 uM, Number of replicates 2.0, Standard deviation 0.020829309708871917 %",99.9%
